Source: PubChem BioAssay
A number with no mark means an inactive call. How the calls were made is not given here.

Target: Pantothenate synthetase (Mycobacterium tuberculosis (strain ATCC 25618 / H37Rv)) (UniProt P9WIL5)
Assay: Recombinant Mtb pantothenate synthetase (PanC) inhibitors, coupled enzyme, confirmatory (AID 375);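 further: 0% = full reaction with vehicle and 100% = no enzyme background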
Settings: coupled enzyme assay; at 10 µM, stronger effect = higher value

Sequence of Pantothenate synthetase (Mycobacterium tuberculosis (strain ATCC 25618 / H37Rv)) (P9WIL5 whole entry, looked up): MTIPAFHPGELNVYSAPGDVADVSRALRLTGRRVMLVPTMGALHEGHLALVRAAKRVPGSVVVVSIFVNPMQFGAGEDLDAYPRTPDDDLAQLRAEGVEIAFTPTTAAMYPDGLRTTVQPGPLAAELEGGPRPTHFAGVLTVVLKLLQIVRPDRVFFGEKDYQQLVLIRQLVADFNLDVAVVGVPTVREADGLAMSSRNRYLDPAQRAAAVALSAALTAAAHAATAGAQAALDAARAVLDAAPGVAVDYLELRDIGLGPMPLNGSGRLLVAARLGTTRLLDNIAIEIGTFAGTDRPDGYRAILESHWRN

Row | Compound | inhibition
1 | CCOC(=O)c1ccc(Oc2nc(SC)nc(N(C)C)n2)cc1 | 1%
2 | CCN(CCNC(=O)C1CCN(S(C)(=O)=O)CC1)c1ccccc1 | 6%
3 | CN(C(=O)c1ccc(S(=O)(=O)NC2CCCC2)cc1)C1CCCCC1 | 5%
4 | COc1ccc(OC)c(NC(=O)Cc2coc3ccc(C)cc23)c1 | 6%
5 | O=C(COc1ccccc1Cl)NCCCN1CCOCC1 | 0%
6 | Cc1nc2ncnn2c(C)c1CCC(=O)NCCCN1CCN(c2cccc(Cl)c2)CC1 | 0%
7 | Cn1c(=O)c2c(nc(SCC(=O)NCc3ccc4c(c3)OCO4)n2Cc2ccccc2)n(C)c1=O | 0%
8 | C[C@@H]1C[C@H](O)c2cc(Cl)ccc2N1 | 8%
9 | COc1cc(NS(=O)(=O)c2ccc(Br)s2)cc(OC)c1 | 0%
10 | CCOc1cc(CN2CCN(C(=O)c3ccco3)CC2)ccc1OC | 9%
11 | c1cc2c(cc1C1CCCN1)OCCCO2 (configuration not stated) | 2%
12 | O=C(COC(=O)c1cc(S(=O)(=O)N2CCOCC2)ccc1O)NCC1CCCO1 (configuration not stated) | 15%
13 | COc1ccc(N2C(N)=C(C#N)C(c3cccnc3)C3=C2CC(C)(C)CC3=O)cc1 (configuration not stated) | 0%
14 | COc1cccc(-n2nc(C(=O)Nc3ccc4c(c3)OCO4)c3ccccc3c2=O)c1 | 0%
15 | CCN(CC)C(=O)c1sc2nc(-c3cccs3)cc(-c3cccs3)c2c1N | 0%
16 | Cc1oc(-c2ccccc2F)nc1CS(=O)(=O)CC(=O)NCc1ccco1 | 0%
17 | COCc1nnc(SCC(=O)NC(C)c2ccccc2)n1-c1ccccc1 (configuration not stated) | 4%
18 | c1ccc2c(c1)Cc1cc(CN3CCOCC3)ccc1-2 | 3%
19 | N#CC1=C(N)Oc2n[nH]c(-c3cccs3)c2C1c1cccs1 (configuration not stated) | 2%
20 | Cn1c(SCC(=O)Nc2ccc3c(c2)OCO3)nnc1-c1cnccn1 | 1%
21 | O=C(CSc1nnnn1-c1ccc(Cl)cc1)NC(=O)Nc1ccc2c(c1)OCCO2 | 2%
22 | CCOC(=O)c1ccccc1NC(=O)CSc1nccn1C | 0%
